From PubChem
Rows were chosen to be rich in hits. Some 7.4% of all compounds tested hit in one or more screens of this group.
Rab9 prom act: activators of Rab9 promoter; Huh7 Rab9 promoter-luciferase reporter, luminescence, 24 h; 320,000 tested, 2.8% active; Potency, µM (doses to about 9.22 µM), for the others: top-dose activation, negative = inhibition, actives largely listed as activators; AID 485297; also: % of control where 0% means no effect; nearly all actives have a fitted effect of over 60% in size
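Rab9 promoter-driven luciferase in stably transfected Huh7 cells; 1500 cells/well rested 2 h, exposed to compound in DMSO for 24 h at 37 °C, 5% CO2. Luminescence read 10 min after adding luciferase reagent at ambient temperature.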
NPC1 prom act: activators of NPC1 promoter; Huh7 NPC1 promoter luciferase reporter, 24 h; Potency, µM (titrated, usually from 9.22 µM), inactives show at the highest dose activation, usual class: activators; 320,000 tested, 2.4% active; AID 485313; also: % of control where 0% means no effect; nearly all actives have a fitted effect of over 60% in size
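In 1536-well qHTS, Huh7 cells harboring an NPC1 promoter–luciferase construct received compound for 24 h; activation was quantified by luminescence following luciferase reagent addition.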
FLuc modulator: inhibits or activates purified firefly luciferase, miR-21 counter-screen | 360,000 tested, 6.9% active | purified FLuc, Km substrates, luminescence inhibition | Potency, µM (doses to about 57.5 µM), inactives show at the highest dose activity change, negative = inhibition, actives largely listed as inhibitors;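 also: plate controls were vehicle for no effect and reference inhibitor for full effect; nearly all actives have a fitted effect of over 55% in size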
Target sequence (P08659 whole entry, looked up): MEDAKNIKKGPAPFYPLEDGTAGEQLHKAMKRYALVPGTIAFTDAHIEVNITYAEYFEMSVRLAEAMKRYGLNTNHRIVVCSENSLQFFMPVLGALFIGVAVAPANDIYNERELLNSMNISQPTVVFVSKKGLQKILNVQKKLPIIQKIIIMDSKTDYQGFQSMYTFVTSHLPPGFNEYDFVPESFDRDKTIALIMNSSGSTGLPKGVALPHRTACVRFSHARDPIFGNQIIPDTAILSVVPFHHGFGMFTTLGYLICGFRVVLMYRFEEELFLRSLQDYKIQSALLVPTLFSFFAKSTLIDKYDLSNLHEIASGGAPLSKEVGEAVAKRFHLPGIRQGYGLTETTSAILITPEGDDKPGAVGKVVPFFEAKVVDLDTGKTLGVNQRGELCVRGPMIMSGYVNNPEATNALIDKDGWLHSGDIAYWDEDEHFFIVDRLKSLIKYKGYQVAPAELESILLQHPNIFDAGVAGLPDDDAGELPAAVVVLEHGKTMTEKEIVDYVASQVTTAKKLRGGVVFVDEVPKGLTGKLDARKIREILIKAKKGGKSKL
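Purified P. pyralis luciferase, 10 nM final, with Km-level 10 uM D-luciferin and 10 uM ATP in 50 mM Tris acetate pH 7.5, 10 mM Mg acetate, 0.01% Tween-20, 0.05% BSA; 6-point qHTS titration about 60 µM downward; luminescence read.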
ELG1 genotox: genotoxicity induction in ELG1-luciferase HEK293T cells; AID 504466; 330,000 tested, 1.3% active; HEK293T ELG1-luciferase reporter, luminescence, 16 h; Potency, µM (titrated, usually from 46 µM), for the others: at the highest dose activity change, positive = activation, actives largely listed as activators; also: % of control where 0% means no effect; nearly all actives have a fitted effect of over 60% in size
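ELG1-luciferase HEK293T cells, 2,000/well; compound pinned in; 16 hr, 37 °C, 5% CO2; ONE-Glo, 30 min RT; luminescence on CCD imager.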
SMN2 splice up: enhancers of SMN2 splice variant expression; HEK293 SMN2-luciferase splicing reporter, luminescence, 30-36 h; Potency, µM (highest dose often 46.1 µM), without a hit: at the top dose activity change, positive = activation, hits mostly activators; 210,000 tested, 2.8% active; also: % of control where 0% means no effect; nearly all actives have a fitted effect of over 55% in size
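HEK293 cells carry an SMN2 […]–luciferase reporter in which exon 7 inclusion puts luciferase in frame. Cells were plated 10-12 h before compound addition, then incubated 30-36 h at 37C. ONE-Glo luminescence was read; sodium butyrate at 4.5 mM final served as control.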
An asterisk follows results filed as active; ? = inconclusive; / = no result shown; [ ] = dose if it differs, or a comment. Calls follow the shape of the dose curve; as a rule, active = well fitted curve in the direction sought with a large enough effect; inconclusive = small, poorly fitted or top-dose-only effect, or another doubt; inactive = no such curve, though single readings can be large; an effect the other way counts as inactive or inconclusive. Potency is read from the fitted curve at half-maximal effect.

SMILES	Rab9 prom act	NPC1 prom act	FLuc modulator	ELG1 genotox	SMN2 splice up
Cn1c(CN2CCCCC2)nc2cc(NC(=O)c3cccc(Br)c3)ccc21	-16.9%	-1.1%	?	15.7%	-53.7%
COc1ccc(/C=C(/C#N)C(=O)NC2CCCCC2)cc1Br	-0.3%	-3.0%	-13.2%	1.4%	-24.3%
COc1ccc(-c2nc(C)ncc2-c2ccccc2)c(O)c1	-4.0%	6.6%	1.2%	0.9%	/
CC1(C(=O)O)C=CCN1C(=O)c1ccccc1 (stereo not drawn)	2.7%	-4.1%	4.3%	-0.6%	-7.1%
Cc1cccc(NC(=O)NCc2ccc3c(c2)cc(C)n3C)c1	-3.6%	4.0%	-3.1%	?	2.4%
COc1ccc(-c2nc3ccccc3c(=O)n2O)cc1	5.8%	-4.0%	2.4%	-0.3%	/
CCOC(=O)c1cc(C)sc1NC(=O)CN1CCN(C(=O)C2CCCO2)CC1 (stereo not drawn)	5.8%	-3.0%	0.5%	-9.8%	/
CCOc1ccccc1NC(=O)NCc1ccc2c(c1)CCN2C(=O)c1ccccc1	/	/	-14.9%	/	/
COc1ccc(/C=C/C(=O)c2oc3ccc(F)cc3c2C)cc1	0.8%	11.2%	9.53µM*	2.6%	-35.5%
CCOC(=O)Cc1csc(N/N=C\c2ccccc2OC)n1	19.6%	25.9%	10.7µM*	7.6%	/
O=C(O)CN1C(=O)/C(=C/C=C/c2ccccc2)SC1=S	63.0%	?	2.69µM*	0.5%	4.3%
Cc1ccc(C(=O)c2sc3nsc(C)c3c2N)cc1	2.82µM*	1.12µM*	1.69µM*	0.581µM*	10µM*
NC(=O)c1ccccc1NC(=O)/C=C/c1cccc(Cl)c1	2.24µM*	3.16µM*	6.75µM*	7.1%	11.2µM*
Cc1ccc(C)c(CN2C(=O)c3ccccc3Sc3ccc(C(=O)NCc4ccc5c(c4)OCO5)cc32)c1	/	/	1.1%	/	/
COc1cccc(/C=C(\C#N)c2nc3ccccc3c(=O)[nH]2)c1OC	/	/	-10.3%	/	-2.3%
CC(C)c1cc(C(=O)NNC(=S)NC2CCCCC2)cs1	?	3.98µM*	?	?	/
Cc1cc(/C(N)=N/OC(=O)Nc2ccc(Cl)cc2)no1	?	10.1%	19µM*	?	/
COc1ccc(-c2cc3nc4ccccc4n3c(N)c2C#N)cc1	2µM*	1.78µM*	?	13.8%	/
COc1cccc(/C=N/n2c(C)nc3ccccc32)c1OC	-3.3%	-0.2%	?	-3.1%	-47.6%
CN(C(=O)Cn1nnc2ccccc2c1=O)C1CCCCC1	-2.0%	-2.6%	0.2%	4.4%	/
COc1ccc(/C=N\NC(=O)C2=NNC(=O)C2C)cc1 (stereo not drawn)	?	?	6.01µM*	?	7.3%
O=C(CN1C(=O)NC2(CCCCCC2)C1=O)c1ccc(Cl)s1	0.8%	1.2%	-16.3%	-0.1%	/
O=C(O)c1ccccc1-c1cn2cc(Cl)ccc2n1	?	17.6%	7.57µM*	-4.4%	18.5%
NS(=O)(=O)c1ccc(CCNS(=O)(=O)c2cccc3nsnc23)cc1	3.4%	-1.7%	-3.2%	-0.3%	/
Cc1ccc(C(=O)O)cc1S(=O)(=O)N1CCC(C(=O)O)CC1	-0.3%	-0.2%	1.1%	-0.7%	11.2µM*
Cc1ccc(NC(=O)c2nnn(-c3ccc4c(c3)OCCO4)c2N)cc1	5.62µM*	2.24µM*	10.7µM*	?	/
CN(c1ccccc1)S(=O)(=O)c1nnc(NC(=O)COc2ccccc2F)s1	-1.6%	-5.9%	-1.3%	-3.7%	/
COc1ccccc1NC(=O)CN1C(=O)CCSc2ccccc21	/	/	5.1%	/	24.4%
O=C(NCc1ccccc1F)C(=O)NCC(c1ccc2c(c1)OCO2)N1CCOCC1 (stereo not drawn)	/	/	-0.6%	/	/
CCOC(=O)c1sc(NC(=O)c2cc(-c3ccc(C)cc3)nc3ccccc23)c(C#N)c1C	-13.7%	-2.6%	12µM*	-6.1%	-78.4%
